AmpC detergent: AmpC beta-lactamase inhibition with detergent present | 370,000 tested, 0.041% active | AmpC hydrolysis of nitrocefin, absorbance 480 nm, 0.01% Triton | Potency, µM (highest dose often 114 µM), hits mostly inhibitors; further: nearly all actives have a fitted effect of over 25% in size
Target sequence (P00811 whole entry, looked up): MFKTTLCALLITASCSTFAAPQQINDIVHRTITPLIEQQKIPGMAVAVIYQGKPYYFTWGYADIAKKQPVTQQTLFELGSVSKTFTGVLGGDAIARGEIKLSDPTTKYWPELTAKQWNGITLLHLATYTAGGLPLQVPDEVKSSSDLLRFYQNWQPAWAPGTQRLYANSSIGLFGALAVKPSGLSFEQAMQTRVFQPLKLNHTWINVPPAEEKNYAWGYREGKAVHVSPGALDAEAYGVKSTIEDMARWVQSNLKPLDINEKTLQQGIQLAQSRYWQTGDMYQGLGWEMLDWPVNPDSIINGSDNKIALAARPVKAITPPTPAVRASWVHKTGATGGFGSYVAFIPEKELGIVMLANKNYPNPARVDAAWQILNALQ
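AmpC (5.3 nM in the dispensed reagent) in 20 mM phosphate pH 7.0 with 0.01% (detergent screen) or 0.0001% Triton X-100 was preincubated with compounds for 15 min at room temperature. Nitrocefin was then added from an 800 uM solution, and hydrolysis was followed at 480 nm.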
AMA1-RON2 inh: disrupts binding of P. falciparum AMA1 to RON2. Potency, µM (titrated, usually from 58.2 µM), hits mostly inhibitors. AlphaScreen AMA1-biotinylated RON2 peptide binding. AID 720542. 360,000 tested, 0.2% active; further: nearly all actives have a fitted effect of over 45% in size
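AMA1 (3D7) with his tag at 25 nM final met compounds first, then biotinylated RON2 peptide at 25 nM; detection used donor plus acceptor beads, 10 µg/mL apiece, read by AlphaScreen after 30 min at room temperature.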
Cycloheximide cs: counter-screen for Shiga toxin inhibitors: cycloheximide protein synthesis inhibition; cell reporter, cycloheximide protein synthesis inhibition counterscreen; max response, %; 300,000 tested, 12% active; in the data active means max response mostly above about 13%, no sharp cut-off; inactive means mostly below about 14%; further: read at 38.3 µM for the half of the compounds with a filed dose
Shiga toxin inh: blocks Shiga toxin action in Vero cells; Vero cells, Shiga toxin protein synthesis inhibition reporter; inhibition, % at 38.7 µM; 290,000 tested, 9.2% active; in the data active means inhibition mostly above about 28%, no sharp cut-off; inactive means mostly below about 43%
SARS PLP yeast: inhibitors of SARS-CoV papain-like protease in yeast | S. cerevisiae expressing SARS-CoV PLpro, growth rescue | Potency, µM (series often up to 32.9 µM), hits mostly activators | 330,000 tested, 0.19% active; calls by dose curve; further: nearly all actives have a fitted effect of over 55% in size
AmpC no deterg: inhibitors of E. coli AmpC beta-lactamase without detergent. P00811. AmpC nitrocefin hydrolysis, absorbance 480 nm, 0.0001% Triton. Potency, µM (top dose mostly 57.1 µM), actives largely listed as inhibitors. 330,000 tested, 0.52% active. AID 485341; further: nearly all actives have a fitted effect of over 20% in size
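AmpC (5.3 nM in the dispensed reagent) in 20 mM phosphate pH 7.0 with 0.01% (detergent screen) or 0.0001% Triton X-100 was preincubated with compounds for 15 min at room temperature. Nitrocefin was then added from an 800 uM solution, and hydrolysis was followed at 480 nm.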
Numbers stand for hits; 0 = inactive; ? = inconclusive; - = no result shown; + = active, no number; [ ] = another dose, or the depositor's remark. The sample as a whole holds a higher share of hits than the screen did. Unless noted, the call rests on the fitted dose curve; in most records, active means well fitted curve in the direction sought with a large enough effect; inconclusive means small, poorly fitted or top-dose-only effect, or another doubt; inactive means no such curve, though single readings can be large; an effect the other way counts as inactive or inconclusive.

SMILES	AmpC detergent	AMA1-RON2 inh	Cycloheximide cs	Shiga toxin inh	SARS PLP yeast	AmpC no deterg
O=C(Nc1ccccn1)c1onc2c1CCCC2	0	0	30	0	0	0
Fc1ccc(CSc2nsc(SCc3ccc(F)cc3)n2)cc1	0	0	0	0	0	0
COc1ccccc1N1CCN(c2ccc3ccccc3n2)CC1	0	0	45	70	0	0
CC(C)(C)N1C(=O)c2ccccc2NC(=O)N1Cc1ccc(Br)cc1	0	0	0	0	0	0
NC(=O)C1CCN(C2=C(NS(=O)(=O)c3ccc(Br)cc3)C(=O)c3ccccc3C2=O)CC1	?	0	0	0	0	0
O=C(NCCSCc1ccco1)Nc1cccc(Cl)c1	0	0	37.0	39.6	0	0
CCC(Sc1nnnn1C)C(=O)Nc1ccc(C(C)=O)cc1 (centres undefined)	0	0	23	115	0	0
O=C(Nc1ccc(-c2nc3ccccc3o2)c(O)c1)c1cc(-n2cnnc2)ccc1Cl	?	0	0	0	0	0
COc1ccc(-c2cc(C(=O)NCc3ccco3)c3ccccc3n2)cc1	?	0	14	0	0	0
COc1ccc(S(=O)(=O)N2CCOCC2)cc1NC(=O)COC(=O)C1CC2CCCC(C1)C2=O (centres undefined)	0	0	0	0	0	0
CCN(c1cccc(C)c1)S(=O)(=O)c1ccc2c(c1)NC(=O)CS2	0	0	0	0	0	0
COc1ccc(-c2cc(C)nc3c(-c4ccccc4)cnn23)cc1	0	0	41	90	0	0
COc1ccc(-c2cc3nc(C)c(C)c(N4CCN(C(=O)c5ccoc5)CC4)n3n2)cc1	-	0	-	-	-	-
COC(=O)c1ccc(COC(=O)CNS(=O)(=O)c2ccc(C)cc2)cc1	0	0	32.9	80.9	0	0
Cc1ccc2c(c1)C(=O)N1[C@H]3c4cc(Cl)ccc4OC[C@@H]3[C@H](c3ccccc3)[C@]1(C)C(=O)N2	-	0	-	-	0	0
COc1ccc(C(C[N+](=O)[O-])c2c(-c3ccccc3)cc3ccccn23)c(OC)c1 (centres undefined)	0	0	0	71.3	0	0
COc1ccc(S(=O)(=O)NNC(=O)C23CC4CC(CC(C4)C2)C3)cc1	0	0	0	0	?	0
N#CCC(=O)Nc1ncc(Cc2ccccc2Cl)s1	0	0	0	0	0	18µM
O=[N+]([O-])c1ccc(-c2cc(-c3ccc(Cl)cc3)n[nH]2)cc1	0	0	0	39	0	0
CNCc1ccc(OCc2ccccc2)c(OC)c1	0	0	28.5	0	0	0
Cc1ccc(S(=O)(=O)NC(C)C(=O)Nc2ccc3c(c2)OCO3)cc1 (centres undefined)	0	0	0	0	0	0
COc1cc(OC)c(OC)cc1/C=C(\C#N)C(=O)NCc1cccs1	0	0	0	0	0	0
CCOC(=O)C1CCN(C2=C(NS(=O)(=O)c3ccc(Br)cc3)C(=O)c3ccccc3C2=O)CC1	0	13µM	16	0	0	0
Cc1nnc(N/N=C/c2c(Cl)cccc2Cl)n1N	0	0	0	0	0	0
CCN(CC)S(=O)(=O)c1ccc2c(c1)nc(CCC(=O)Nc1ccc3c(c1)OCO3)n2C	0	0	0	0	0	0
SMILES	AmpC detergent	AMA1-RON2 inh	Cycloheximide cs	Shiga toxin inh	SARS PLP yeast	AmpC no deterg
CCCNC(=O)c1cc(C2CCCCN2C(=O)CCc2ccccc2)on1 (centres undefined)	-	0	-	-	-	-
CCc1ccc(C2CC(c3ccc(Cl)cc3)n3nc(N)nc3N2)cc1 (centres undefined)	0	0	0	0	0	0
CC(=O)c1cccc(NS(C)(=O)=O)c1	0	0	0	0	0	0
COc1cc(OC)cc(C(=O)Nc2nc(CC(=O)NCc3ccccc3OC)cs2)c1	?	?	-	-	0	0
CSc1nc(N)nc(SCC(=O)c2ccc(C)cc2)c1C#N	0	0	27.9	+	0	0
Nc1ccc(S(N)(=O)=O)cc1N	?	0	0	0	0	0
Cc1cc(-c2ccccc2)n2ncc(-c3ccccc3)c2n1	0	0[11.6 µM]	47	97	0	0
CCCn1c(O)c(C=Nc2ccccc2)sc1=S	0	0	36.5	44.1	0	0
COc1ccc(CCNCCN2CCOCC2)cc1	0	14.1µM	0	0	0	0
Cc1ccc2nc(Nc3nc(CSc4nc5ccccc5s4)cc(=O)[nH]3)nc(C)c2c1	0	0	0	0	0	0
CCC(C)N1CC(C(=O)NC2CCCCC2)CC1=O (centres undefined)	0	0	0	0	0	0
O=C(Cc1ccccc1)N[C@@H](Cc1ccc(O)cc1)C(=O)O	0	-	0	0	0	0
Cc1cccc2c1-c1sc(C(=O)Nc3cccnc3)cc1CO2	?	0	19.3	42.2	0	0
[O-][n+]1c2c(nn1-c1ccccc1)/C(=N/O)CCC2	0	0	0	0	0	0
COc1cc(/C=C/c2nc3ccccc3c(=O)n2-c2cccc(O)c2)ccc1O	0	0	0	59	0	0
COc1ccc(-c2nc(C#N)c(NCc3ccc(F)cc3)o2)cc1OC	?	0	24.1	0	0	0
CCOC(=O)c1[nH]c2cc(OC)c(OC)cc2c1NC(=O)c1ccc2c(c1)OCO2	0	0	0	0	0	0
CCN(CC)CCCNC(=O)CN1C(=O)COc2ccc(S(=O)(=O)N3CCC(C)CC3)cc21	0	-	-	-	-	-
COc1ccccc1C(=O)N/N=C(\C)CC(=O)Nc1ccc(Cl)cn1	0	0	37	50	0	0
Cc1nc(SCc2nc3c(C)cccc3[nH]2)c2oc3ccccc3c2n1	-	-	-	-	0	0
Cc1cccc(Nc2nc(N)c(C#N)c(CC#N)c2C#N)c1	0	0	0	0	0	0
CC1CCCC(NC(=O)COC(=O)c2ccccc2[N+](=O)[O-])C1C (centres undefined)	0	0	30.3	83.5	0	0
O=C1N=c2ccccc2=C1c1sc(Nc2cccc(O)c2)nc1O	?	?	44.3	47.6	0	0
COc1cc(NC(=O)c2csc3c2CCCC3)ncn1	?	0	40	53	0	0
O=C(Cn1cccc1C(=O)c1ccccc1)NCc1ccc2c(c1)OCO2	0	0	29.3	52.5	0	0
SMILES	AmpC detergent	AMA1-RON2 inh	Cycloheximide cs	Shiga toxin inh	SARS PLP yeast	AmpC no deterg
Cc1cccc(NC(=O)COc2ccc(Br)cc2)n1	0	0	62	72	0	0
COc1ccccc1CNc1nc(SC)ncc1CO	?	0	0	0	0	0
COc1ccc(-c2nnc(SCc3ccccn3)n2C)cc1	0	0	26	45	0	0
COc1ccccc1NC(=O)Nc1nc(CC(=O)Nc2cc(F)ccc2F)cs1	?	0	-	-	0	0
O=C1CC(c2ccccc2)c2c(n3ncnc3[nH]c2=O)N1 (centres undefined)	0	-	-	-	-	-
N#CC(=C(O)COC(=O)CCC1CCCCC1)c1nc2ccccc2[nH]1	-	0	-	-	-	-
COc1ccc(-c2cc(C(=O)OC(C)C(=O)c3ccccc3)c3cccc(Cl)c3n2)cc1 (centres undefined)	0	-	-	-	-	-
COc1ccc(-c2csc(/N=C/N(C)C)n2)cc1OC	0	0	18	0	0	0
CCCCOC(=O)c1cccc(NC(=O)/C=C/c2ccccc2Cl)c1	0	-	-	-	-	-
COc1ccc(OC)c(/C=C/C(=O)c2ccc3c(c2)OCCO3)c1	?	0	25	26	0	0
N=C1C(c2nc3ccccc3s2)=C(O)CN1NC(=O)c1c[nH]c2ccccc12	0	0	0	0	0	16µM
CC(=O)c1ccc(NC(=O)c2cc(C)nc3ccccc23)cc1	0	0	28	0	0	0
Cc1cccc(Cn2c(SCc3ccc(C(=O)NCc4cccs4)cc3)nc3ccncc32)c1	0	-	-	-	-	-

Compound activity: PubChem BioAssay, National Center for Advancing Translational Sciences (NCATS)
